# The list is not random: actives were taken first. Their share in the collection is about 4.9%.
# Platelet DG rel: modulates dense granule release in human platelets. hit rate 0.22% among 300,000. AID 1663. inhibition, %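 (compounds screened at 7.5 µM in platelet-rich plasma)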. human platelet-rich plasma, SFLLRN dense granule ATP release, luminescence;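 active = mean replicate score, as percent of positive control, at or above 50; inconclusive = mean below 50 but at least one replicate at or above 50; inactive = mean and every replicate below 50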
# dFosB act-1: mouse delta FosB homodimer activation; P13346; purified delta FosB, TAMRA-CDK5 oligo fluorescence polarization; percent of positive-control signal above neutral wells; activation, % at 25 µM; hit rate 0.99% among 340,000; AID 493131;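 active = mean activation above about 17%, with every replicate also reaching it, limit read from the data, passing the limit was not always enough; inconclusive = only one of the two conditions met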
# Target sequence (P13346 whole entry, looked up): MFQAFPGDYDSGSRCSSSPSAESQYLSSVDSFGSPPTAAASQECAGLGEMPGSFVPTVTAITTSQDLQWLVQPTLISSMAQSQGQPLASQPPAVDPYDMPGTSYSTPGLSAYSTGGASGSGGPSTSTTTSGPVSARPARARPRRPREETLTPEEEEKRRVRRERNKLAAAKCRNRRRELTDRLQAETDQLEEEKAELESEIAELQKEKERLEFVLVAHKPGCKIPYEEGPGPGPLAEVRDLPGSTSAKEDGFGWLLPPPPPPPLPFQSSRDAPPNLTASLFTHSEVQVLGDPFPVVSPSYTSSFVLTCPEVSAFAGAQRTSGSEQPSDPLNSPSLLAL
# HSF1 activator: increases HSF-1 driven luciferase reporter signal. activation, % at 9 µM. NIH3T3-HGL HSF-1 luciferase reporter, MG132, 8 h; 100% = twice DMSO control signal. hit rate 1.7% among 300,000. AID 504408;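 active = mean replicate activation of at least 50% with a set share of replicates each reaching 50%; inconclusive = only one of those two conditions met; inactive = mean below 50% and too few replicates reaching it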;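 note: 0% = median of the neutral control wells and 100% = twice that signal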
# MPTP block: inhibitors of mitochondrial permeability transition pore; isolated mouse mitochondria, Ca2+ swelling absorbance, 30 min; inhibition, % at 10 µM; hit rate 1.4% among 360,000; AID 602449;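 active = inhibition of 50% or more, scaled per plate between neutral and stimulator controls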;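 note: 0% = DMSO wells given calcium and 100% = 1 mM EGTA wells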
# HSF1 inh: HSF1 inhibition | NIH3T3-HGL HSE-luciferase, MG132-induced, luminescence 8 h; hits give low values | activity change, negative = inhibition, % at 7.5 µM (by protocol) | hit rate 0.77% among 300,000 | AID 2098;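 active = more than half of replicate wells show activity change below -50%, luminescence cut by over half; inconclusive = some wells, but at most half, below -50%; inactive = no replicate well below -50%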;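 note: luciferase reports HSF-1 transcriptional activity via heat shock element; 0% = median of DMSO wells and -100% = zero luminescence signal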
# HSP90 refold inh: HSP90 refolding inhibition in rabbit reticulocyte lysate | luciferase refolding luminescence, 3 h | inhibition, % at 5.6 µM | hit rate 0.91% among 290,000 | AID 1789;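 active = inhibition above the screen-wide mean plus 3 SD, computed separately per campaign, cut at about 16% in these data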;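 note: 0% = DMSO wells and 100% = 60 µM geldanamycin wells; inhibitors lower the luminescence because luciferase stays unfolded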
# dFosB act-2: enhances mouse delta FosB homodimer binding to DNA | 2,400 tested, under 10 active | purified delta FosB, TAMRA-CDK5 oligo fluorescence polarization; normalised: neutral wells 0, positive control 100 | activation, % at 24.9 µM | shares compounds with dFosB act-1;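 active = highest replicate activation at or above 34% and every replicate reaching that threshold; inconclusive = meets only one of the two criteria; inactive = meets neither criterion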;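 note: higher polarization means more probe DNA bound by delta FosB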
# Starred values were filed as active, the others as inactive; ? = inconclusive; / = no result shown.
SMILES,Platelet DG rel,dFosB act-1,HSF1 activator,MPTP block,HSF1 inh,HSP90 refold inh,dFosB act-2
Cc1ccccc1C(=O)NC(NC(=S)Nc1ccc(S(N)(=O)=O)cc1)C(Cl)(Cl)Cl (configuration not stated),-3,-1,-6,-1,-6,-1,/
CC(NC(=O)COC(=O)CCN1C(=O)C2CC=CCC2C1=O)c1ccc(Br)cc1 (configuration not stated),/,-7,/,-1,/,/,/
CCC(=O)NC(=S)Nc1ccc2oc(-c3ccc(OC)cc3)nc2c1,4,40*,10,1,17,10,2
O=C(NCc1ccc(Br)cc1)OC1CC2CC1[C@H]1CCCCN1C2=O (some centres not stated),/,/,/,2,/,/,/
C=CCN(c1ccccc1)S(=O)(=O)c1cccc(C(=O)Nc2nc3ccccc3[nH]2)c1,-9,47*,1,4,0,-4,1
O=C(NCC1CCCO1)c1sc2ccccc2c1Cl (configuration not stated),10,2,34,-1,13,4,/
Cc1ccc(-n2nnc3c(=O)n(CC(=O)NCc4ccccc4)cnc32)cc1,4,27*,-18,2,0,4,4
CSCCNC(=O)C1(C)CCN1C(=O)CCc1ccccc1 (configuration not stated),/,/,/,0,/,/,/
Cc1oc2cc(O)ccc2c(=O)c1Oc1ccc(F)cc1,0,19*,-4,1,1,2,3
CC(c1ccccc1)C1C(C#N)=C(N)OC2=C1C(=O)CC(C)(C)C2 (configuration not stated),12,-5,-8,9,-10,0,/
CN(CC(=O)Nc1c(Cl)cccc1Cl)C(=O)CNC(=O)c1sc2ccccc2c1Cl,/,35*,/,-1,/,/,-2
COc1ccc(-c2cc(-c3cccs3)c(C#N)c(SCC(=O)NCc3ccco3)n2)cc1,/,47*,/,5,/,0,0
O=C(CC(NC(=O)C(F)(F)F)c1ccccc1)Nc1nnc(CCc2ccccc2)s1 (configuration not stated),1,19*,-5,6,-1,2,4
O=C(CCc1nc2ccccc2c(=O)[nH]1)Nc1nc(-c2cccs2)cs1,-8,26*,22,0,10,/,-1
Cc1c(C2=CCN(S(=O)(=O)c3ccc(Br)cc3)CC2)c2ccccc2n1C,10,32*,-70,2,-60*,4,-8
CCOC(=O)[C@]12CCCC=C1N(Cc1ccc(Cl)cc1Cl)C(=O)[C@H](CC(=O)NCc1cccc3ccccc13)C2,/,/,/,-1,/,/,/
COc1ccc(C(=O)CC(=O)C(=O)Nc2ccc([N+](=O)[O-])cc2C)cc1,-8,-4,7,3,1,-3,/
Cc1nc2ccccc2c2oc(C(=O)N3CCN(c4ccc([N+](=O)[O-])cc4)CC3)cc12,-4,-6,14,-1,5,-3,/
COc1ccc(Cl)cc1NC(=O)c1nnn(CC(=O)Nc2ccc3c(c2)OCO3)c1N,2,21*,3,-1,0,-4,-2
Cc1ccc(C)c(NC(=S)N2CCC(NC(=O)c3ccccc3)CC2)c1,-1,-10,-3,2,-2,-3,/
COc1ccccc1C1CCN(Cc2ccc3ccccc3c2)CC1,1,21*,-9,-1,-3,0,2
C#CCOCCOCCOCCNc1nc(N2CCN(C(=O)[C@H](Cc3ccc(O)cc3)n3cc([C@@H](N)C(C)CC)nn3)CC2)nc(N2CCN(C(=O)[C@H](Cc3cc4ccccc4[nH]3)n3cc([C@@H](N)C(C)CC)nn3)CC2)n1 (some centres not stated),-3,40*,0,-5,-7,11,-7
Fc1ccc2nc(Nc3ccccc3)sc2c1,18,9,29,5,20,-9,/
CCC(Sc1nc2n[nH]c(C)c2c(=N)n1-c1cccc(Cl)c1)C(=O)NCCOC (configuration not stated),11,-24,6,-1,-4,-2,/
Cc1nn(-c2cccc(Cl)c2)c(Cl)c1/C=N/NC(=O)c1cccnc1,-2,23*,/,2,/,1,0
CCOC(=O)N1CCC(N2C(=O)c3ccccc3C2Nc2cc(C)cc(C)c2)CC1 (configuration not stated),1,-9,29,1,4,2,/
Cc1nn(Cc2ccc(Cl)c(Cl)c2)c(C)c1NC(=O)c1sc2ccccc2c1Cl,-1,-7,23,0,18,-1,/
CC/C(=N\NC(=O)C1CCCC1)c1ccc(Br)cc1,0,-10,10,-1,-9,1,/

# High-throughput results: PubChem, several laboratories
